Assay results from PubChem BioAssay (EPA / NIEHS).
The source made the active and inactive calls. How the source made its calls: active means hit-call score of the fitted dose curve at least 0.9, where 1 is the maximum; inactive means score below 0.9.

What was measured:
Settings in all cases: mRNA level, 48 h; actives raise or lower the signal
[1] = read-out: Heat shock 70 kDa protein 1 (HSPA1A), gene 3303; assay: LTEA_HepaRG_HSPA1A: Life Technologies and Expression Analysis (LTEA) Assay for Heat shock 70 kDa protein 1 (HSPA1A) using HepaRG (AID 2283502)
Summary of the method: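 HSPA1A expression measured by qRT-PCR with ACTB/GAPDH/POLR2A normalization; curves fitted in both directions relative to DMSO vehicle. Exposure: 48 h in HepaRG cells, duplicate 8-point half-log series from 100 uM, 0.5% DMSO, serum-free induction medium.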

[2] = read-out: 3-Hydroxy-3-Methylglutaryl-CoA Synthase 2 (HMGCS2), HMGCS2 (gene 3158); assay: LTEA_HepaRG_HMGCS2: Life Technologies and Expression Analysis (LTEA) Assay for 3-Hydroxy-3-Methylglutaryl-CoA Synthase 2 (HMGCS2) using HepaRG (AID 2283504)
Summary of the method: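 Readout is HMGCS2 transcript by qRT-PCR, housekeeping-normalised (ACTB/GAPDH/POLR2A) and fitted bidirectionally against 0.5% DMSO. Differentiated HepaRG cells received chemicals 48 h, duplicate wells, eight half-log concentrations topping at 100 uM.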

HGF (gene 3082) = assay: LTEA_HepaRG_HGF: Life Technologies and Expression Analysis (LTEA) Assay for Hepatocyte Growth Facto (HGF) using HepaRG (AID 2283505)
Summary of the method: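 HGF transcript was quantified by TaqMan qRT-PCR against three housekeeping genes after 48 h treatment of HepaRG cells. Exposure ran in duplicate over eight half-log steps topping at 100 uM in 0.5% DMSO vehicle.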

[3] = read-out: Insulin Like Growth Factor 1 (IGF1), IGF1 (gene 3479); assay: LTEA_HepaRG_IGF1: Life Technologies and Expression Analysis (LTEA) Assay for Insulin Like Growth Factor 1 (IGF1) using HepaRG (AID 2283506)
Summary of the method: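 Expression measured by TaqMan qRT-PCR on a Fluidigm array, with three housekeeping genes for normalisation, after 48 h treatment of HepaRG cells. Top concentration 100 uM with half-log steps, 0.5% DMSO vehicle, bidirectional fit.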

[4] = read-out: Intercellular Adhesion Molecule 1 (ICAM1), ICAM1 (gene 3383); assay: LTEA_HepaRG_ICAM1: Life Technologies and Expression Analysis (LTEA) Assay for Intercellular Adhesion Molecule 1 (ICAM1) using HepaRG (AID 2283507)
Summary of the method: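 ICAM1 transcript levels measured by qRT-PCR, normalized to three housekeeping genes (ACTB, GAPDH, POLR2A), after 48 h chemical exposure of HepaRG cells. Duplicate eight-point half-log series from 100 uM in 0.5% DMSO; gain or loss fitted against vehicle.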

[5] = read-out: Insulin-like growth factor-binding protein 1 (IGFBP1), IGFBP1 (gene 3484); assay: LTEA_HepaRG_IGFBP1: Life Technologies and Expression Analysis (LTEA) Assay for Insulin-like growth factor-binding protein 1 (IGFBP1) using HepaRG (AID 2283508)
Summary of the method: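 Read-out is qRT-PCR transcript level normalized to three housekeeping genes, fitted in both directions against 0.5% DMSO. Differentiated HepaRG cells received eight half-log concentrations (top 100 uM) in duplicate for 48 h in serum-free induction medium.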

[6] = read-out: Interleukin 6 (IL6), IL6 (gene 3569); assay: LTEA_HepaRG_IL6: Life Technologies and Expression Analysis (LTEA) Assay for Interleukin 6 (IL6) using HepaRG (AID 2283509)
Summary of the method: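 Changes in IL6 mRNA, up or down relative to 0.5% DMSO controls, were derived from concentration-response curves in human HepaRG cells treated for 48 h at up to 100 uM, with ACTB, GAPDH and POLR2A as normalizers.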

[7] = read-out: Interleukin 6 Receptor (IL6R), IL6R (gene 3570); assay: LTEA_HepaRG_IL6R: Life Technologies and Expression Analysis (LTEA) Assay for Interleukin 6 Receptor (IL6R) using HepaRG (AID 2283510);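 on AC50: differentiated human HepaRG liver cells in serum-free induction medium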
Summary of the method: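 IL6R transcript level by qRT-PCR after 48 h chemical exposure (8-point, half-log, max 100 uM, 0.5% DMSO vehicle) of HepaRG cells in serum-free induction medium. Normalized to three housekeeping genes; curves fitted in both directions relative to DMSO.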

[8] = read-out: Potassium channel subfamily K member 1 (KCNK1), KCNK1 (gene 3775); assay: LTEA_HepaRG_KCNK1: Life Technologies and Expression Analysis (LTEA) Assay for Potassium channel subfamily K member 1 (KCNK1) using HepaRG (AID 2283511)
Summary of the method: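 Human HepaRG cultures receive test chemicals for 48 h in 0.5% DMSO, top concentration 100 uM with half-log dilutions. Induction or suppression of KCNK1 mRNA relative to DMSO is derived by bidirectional fitting of qRT-PCR data.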

[9] = read-out: Keratin 19 (KRT19), KRT19 (gene 3880); assay: LTEA_HepaRG_KRT19: Life Technologies and Expression Analysis (LTEA) Assay for Keratin 19 (KRT19) using HepaRG (AID 2283512)
Summary of the method: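 KRT19 transcript measured by TaqMan qRT-PCR, referenced to three housekeeping genes, after HepaRG cells received test chemicals for 48 h. Eight half-log concentrations, top 100 uM, 0.5% DMSO vehicle; increases and decreases both fitted.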

[10] = read-out: Lipase C (LIPC), LIPC (gene 3990); assay: LTEA_HepaRG_LIPC: Life Technologies and Expression Analysis (LTEA) Assay for Lipase C (LIPC) using HepaRG (AID 2283514)
Summary of the method: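 In this multiplexed gene-expression screen, human HepaRG cultures received test chemicals for 48 h across eight concentrations with 100 uM highest, in duplicate. Values reflect LIPC mRNA induction or suppression versus DMSO vehicle, from normalized qRT-PCR.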

[11] = read-out: Lipoprotein lipase (LPL), LPL (gene 4023); assay: LTEA_HepaRG_LPL: Life Technologies and Expression Analysis (LTEA) Assay for Lipoprotein lipase (LPL) using HepaRG (AID 2283515)
Summary of the method: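 Concentration-response testing used half-log steps from 100 uM in 0.5% DMSO on human HepaRG cells, 48 h, duplicate wells. Phenobarbital 1 mM served as induction control; LPL mRNA was normalized to ACTB, GAPDH, POLR2A.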

[12] = read-out: matrix metalloproteinase-10 (MMP10), MMP10 (gene 4319); assay: LTEA_HepaRG_MMP10: Life Technologies and Expression Analysis (LTEA) Assay for matrix metalloproteinase-10 (MMP10) using HepaRG (AID 2283517)
Summary of the method: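 In differentiated HepaRG cultures kept in 0.5% DMSO, test chemicals act for 48 h over an eight-point range with a top dose of 100 uM. Expression is then quantified by TaqMan RT-PCR against ACTB, GAPDH and POLR2A.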

MYC, MYC (gene 4609) = assay: LTEA_HepaRG_MYC: Life Technologies and Expression Analysis (LTEA) Assay for MYC using HepaRG (AID 2283518)
Summary of the method: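 MYC transcript changes, up or down relative to 0.5% DMSO, from TaqMan qRT-PCR normalized to three housekeeping genes. Human HepaRG cultures received chemicals for 48 h at eight half-log concentrations up to 100 uM, in duplicate.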

[13] = read-out: matrix metalloproteinase-3 (MMP3), MMP3 (gene 4314); assay: LTEA_HepaRG_MMP3: Life Technologies and Expression Analysis (LTEA) Assay for matrix metalloproteinase-3 (MMP3) using HepaRG (AID 2283519)
Summary of the method: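 Human liver HepaRG cultures received chemicals (top concentration 100 uM, 0.5% DMSO) for 48 h in duplicate. MMP3 mRNA induction or loss was then assessed via TaqMan qRT-PCR with housekeeping-gene normalisation.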

[14] = read-out: Paternally Expressed 10 (PEG10), PEG10 (gene 23089); assay: LTEA_HepaRG_PEG10: Life Technologies and Expression Analysis (LTEA) Assay for Paternally Expressed 10 (PEG10) using HepaRG (AID 2283520);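 on AC50: PEG10 transcript by qRT-PCR normalised to ACTB GAPDH and POLR2A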
Summary of the method: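 PEG10 transcript measured by Fluidigm qRT-PCR, normalized to three housekeeping genes, in HepaRG cells treated 48 h (highest 100 uM, half-log steps, 0.5% DMSO vehicle). Cells plated 48 h before switching to serum-free induction medium.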

[15] = read-out: Hypoxia-inducible factor 1-alpha (Homo sapiens) (UniProt Q16665); assay: LTEA_HepaRG_HIF1A: Life Technologies and Expression Analysis (LTEA) Assay for Hypoxia-inducible factor 1 (HIF1A) Trancription factor using HepaRG (AID 2283503)
Summary of the method: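 HIF1A transcript level read by qRT-PCR (ACTB, GAPDH, POLR2A normalization) after 48 h chemical exposure of HepaRG cultures. Eight half-log concentrations, top 100 uM, 0.5% DMSO vehicle, duplicates; bidirectional curve fit against DMSO baseline.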

[16] = read-out: JUN Transcription Factor, JUN (gene 3725); assay: LTEA_HepaRG_JUN: Life Technologies and Expression Analysis (LTEA) Assay for JUN Transcription Factor using HepaRG (AID 2283513)
Summary of the method: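 mRNA measured by TaqMan qRT-PCR after 48 h chemical exposure of HepaRG cultures; normalization to three housekeeping genes. Duplicate eight-point half-log curves from 100 uM in 0.5% DMSO; gain or loss fitted against DMSO baseline.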

[17] = read-out: MicroRNA 122 (MIR122), gene 406906; assay: LTEA_HepaRG_MIR122: Life Technologies and Expression Analysis (LTEA) Assay for MicroRNA 122 (MIR122) using HepaRG (AID 2283516); further: the transcript read is the microRNA miR-122
Summary of the method: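 Expression measured by microfluidic qRT-PCR with three housekeeping genes for normalisation, after 48 h treatment of HepaRG cultures. Eight concentrations (top 100 uM, half-log steps, 0.5% DMSO vehicle) in duplicate; gain or loss fitted relative to vehicle.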

[18] = read-out: Nuclear factor NF-kappa-B p105 subunit (Homo sapiens) (UniProt P19838); assay: LTEA_HepaRG_NFKB1: Life Technologies and Expression Analysis (LTEA) Assay for Nuclear Factor Kappa B Subunit 1 (NFKB1) using HepaRG (AID 2283521);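 further: differentiated human HepaRG liver cells in serum-free induction medium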
Summary of the method: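 Human HepaRG cells receive eight half-log concentrations, highest 100 uM, for 48 h. NFKB1 expression is then quantified by qRT-PCR and analysed for up- or down-regulation relative to 0.5% DMSO vehicle.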

Measured: AC50

Sequence of Nuclear factor NF-kappa-B p105 subunit (Homo sapiens) (P19838 whole entry, looked up): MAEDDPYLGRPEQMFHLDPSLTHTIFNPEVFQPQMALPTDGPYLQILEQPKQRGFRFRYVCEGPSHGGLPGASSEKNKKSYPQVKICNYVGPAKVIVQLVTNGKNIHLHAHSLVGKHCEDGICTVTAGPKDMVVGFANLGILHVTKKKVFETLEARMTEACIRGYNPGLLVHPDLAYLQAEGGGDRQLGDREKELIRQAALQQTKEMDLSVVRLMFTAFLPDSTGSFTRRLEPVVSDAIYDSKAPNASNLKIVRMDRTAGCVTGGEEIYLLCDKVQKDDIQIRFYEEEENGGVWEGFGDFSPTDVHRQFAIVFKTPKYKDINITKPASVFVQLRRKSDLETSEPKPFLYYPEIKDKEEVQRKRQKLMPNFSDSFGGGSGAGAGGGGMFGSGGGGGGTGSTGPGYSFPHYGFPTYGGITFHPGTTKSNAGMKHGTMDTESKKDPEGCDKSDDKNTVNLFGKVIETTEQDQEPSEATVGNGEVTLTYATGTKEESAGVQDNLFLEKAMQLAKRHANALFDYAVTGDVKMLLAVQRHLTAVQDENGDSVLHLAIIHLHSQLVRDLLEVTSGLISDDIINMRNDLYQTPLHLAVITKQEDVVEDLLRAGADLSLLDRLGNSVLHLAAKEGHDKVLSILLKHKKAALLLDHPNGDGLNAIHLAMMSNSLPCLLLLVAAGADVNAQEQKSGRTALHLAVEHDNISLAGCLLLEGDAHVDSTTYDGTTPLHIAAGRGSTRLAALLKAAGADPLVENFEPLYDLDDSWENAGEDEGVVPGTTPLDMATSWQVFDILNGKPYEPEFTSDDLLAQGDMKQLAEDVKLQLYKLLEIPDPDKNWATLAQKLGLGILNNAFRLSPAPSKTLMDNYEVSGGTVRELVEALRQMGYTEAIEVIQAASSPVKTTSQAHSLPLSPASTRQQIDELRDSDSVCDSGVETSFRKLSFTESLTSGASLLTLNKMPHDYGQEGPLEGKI
Sequence of Hypoxia-inducible factor 1-alpha (Homo sapiens) (Q16665 whole entry, looked up): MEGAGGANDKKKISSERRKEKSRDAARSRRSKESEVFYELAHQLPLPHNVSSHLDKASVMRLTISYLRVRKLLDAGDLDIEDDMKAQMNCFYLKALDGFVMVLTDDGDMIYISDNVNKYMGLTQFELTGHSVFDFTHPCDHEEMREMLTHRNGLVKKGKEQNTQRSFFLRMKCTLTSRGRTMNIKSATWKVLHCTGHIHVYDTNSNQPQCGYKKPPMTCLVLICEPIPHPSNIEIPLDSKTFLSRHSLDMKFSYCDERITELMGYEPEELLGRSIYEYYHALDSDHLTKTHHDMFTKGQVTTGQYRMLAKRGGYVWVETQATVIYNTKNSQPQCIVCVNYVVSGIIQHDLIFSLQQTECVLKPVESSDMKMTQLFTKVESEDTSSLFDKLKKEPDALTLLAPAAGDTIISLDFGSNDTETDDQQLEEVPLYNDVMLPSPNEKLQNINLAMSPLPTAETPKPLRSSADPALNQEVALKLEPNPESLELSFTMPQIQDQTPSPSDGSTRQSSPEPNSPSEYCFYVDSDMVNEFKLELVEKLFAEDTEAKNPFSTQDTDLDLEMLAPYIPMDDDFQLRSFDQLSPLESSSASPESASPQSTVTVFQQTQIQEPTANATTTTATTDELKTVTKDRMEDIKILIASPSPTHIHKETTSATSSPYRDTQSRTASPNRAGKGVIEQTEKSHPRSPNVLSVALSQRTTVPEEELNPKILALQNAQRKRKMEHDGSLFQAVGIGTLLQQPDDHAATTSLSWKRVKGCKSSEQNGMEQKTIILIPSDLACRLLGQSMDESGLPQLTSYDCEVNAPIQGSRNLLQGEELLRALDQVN

CCCCCCCCCCCCCN1CC(C)OC(C)C1 (centres undefined)
not listed: [15] | [16] | [17] | [18]
inactive: all other assays above

CC(C)(C)OOC(=O)c1ccccc1
inactive: all assays above

c1ccc(NNc2ccccc2)cc1
not listed: [16] | [17]
inactive: all other assays above

OCCCl
not listed: [18]
inactive: all other assays above

C1=Cc2cccc3cccc1c23
inactive: all assays above

[O-][Cl+]O
not listed: [15] | [16]
inactive: all other assays above

Nc1ccc(N=Nc2ccccc2)cc1
active: [1] 34 µM | [2] 24.6 µM | [3] 12.8 µM | [4] 30.9 µM | [7] 13 µM | [9] 50 µM | [10] 12.8 µM | [11] 22.3 µM | [14] 18.4 µM
inactive: [15] | HGF (gene 3082) | [5] | [6] | [8] | [12] | MYC, MYC (gene 4609) | [13]

Nc1ccc(Cc2ccc(N)cc2)cc1
not listed: [13] | [17]
inactive: all other assays above

c1ccc2c(c1)oc1ccccc12
not listed: [15] | [16] | [17]
inactive: all other assays above

Cn1cc(-c2ccccc2)c(=O)c(-c2cccc(C(F)(F)F)c2)c1
active: [1] 16.3 µM | [5] 50 µM | [14] 23.5 µM
not listed: [17]
inactive: all other assays above

Clc1ccccc1Cl
not listed: [9]
inactive: all other assays above

CN(C)c1ccc(C(=O)c2ccc(N(C)C)cc2)cc1
active: [9] 13.5 µM | [10] 33 µM | [14] 22.3 µM
not listed: [16]
inactive: all other assays above

ClCCOCCCl
not listed: [1] | [9]
inactive: all other assays above

CC(C)(C)OOC(C)(C)CCC(C)(C)OOC(C)(C)C
not listed: [1] | [16] | [17] | [18]
inactive: all other assays above
